Measurements: PubChem BioAssay (EPA / NIEHS)
Active and inactive are the calls of the source. Rule for the calls: active = hit-call score of the fitted dose curve at least 0.9, where 1 is the maximum; inactive = score below 0.9.

Tests used:
[1] = read-out: Thrombomodulin, THBD (gene 7056); assay: BSK_CASM3C_Thrombomodulin: BioMAP Diversity Plus: CASM3C Assay for Thrombomodulin Biomarker Activity (AID 2283051); conditions: primary human coronary artery smooth muscle cells; actives raise or lower the signal;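 note: thrombomodulin protein level measured by ELISA 24 h after dosing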
[2] = read-out: Tissue Factor, F3 (gene 2152); assay: BSK_CASM3C_TissueFactor: BioMAP Diversity Plus: CASM3C Assay for Tissue Factor Biomarker Activity (AID 2283052); conditions: primary human coronary artery smooth muscle cells; actives raise or lower the signal;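 note: cell surface tissue factor protein level read by ELISA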
[3] = read-out: Interferon-gamma inducible Protein 10 (IP10), CXCL10 (gene 3627); assay: BSK_hDFCGF_IP10: BioMAP Diversity Plus: hDFCGF Assay for Interferon-gamma inducible Protein 10 (IP10) Biomarker Activity (AID 2283053); conditions: primary human foreskin fibroblasts; actives raise or lower the signal
Procedure, shortened: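 Human foreskin fibroblast primary cells (hDFCGF system) were dosed with chemical and assayed at 24 h; IP-10 measured by ELISA. Activity fitted bidirectionally relative to DMSO negative control as baseline.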

[4] = read-out: Urokinase-type plasminogen activator receptor (uPAR), PLAUR (gene 5329); assay: BSK_CASM3C_uPAR: BioMAP Diversity Plus: CASM3C Assay for Urokinase-type plasminogen activator receptor (uPAR) Biomarker Activity (AID 2283054); conditions: primary human coronary artery smooth muscle cells; actives raise or lower the signal;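 note: cell-surface uPAR protein level quantified by ELISA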
[5] = read-out: Vascular cell adhesion molecule 1 (VCAM1), VCAM1 (gene 7412); assay: BSK_CASM3C_VCAM1: BioMAP Diversity Plus: CASM3C Assay for Vascular cell adhesion molecule 1 (VCAM1) Biomarker Activity (AID 2283055); conditions: primary human coronary artery smooth muscle cells; actives raise or lower the signal;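 note: VCAM-1 protein level quantified by ELISA on the cells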
[6] = read-out: Collagen III, COL3A1 (gene 1281); assay: BSK_hDFCGF_CollagenIII: BioMAP Diversity Plus: hDFCGF Assay for Collagen III Biomarker Activity (AID 2283056); conditions: primary human foreskin fibroblasts; actives raise or lower the signal
Procedure, shortened: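 Cells: human foreskin fibroblasts, primary. Dosing followed by 24 h incubation, then ELISA for collagen III. Both increases and decreases scored relative to DMSO.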

[7] = read-out: Epidermal growth factor receptor (EGFR), EGFR (gene 1956); assay: BSK_hDFCGF_EGFR: BioMAP Diversity Plus: hDFCGF Assay for Epidermal growth factor receptor (EGFR) Biomarker Activity (AID 2283057); conditions: primary human foreskin fibroblasts; actives raise or lower the signal
Procedure, shortened: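 Primary human foreskin fibroblasts were exposed to compound for 24 h, after which cell-surface EGFR was quantified by ELISA. Activity was fitted bidirectionally against the DMSO negative control as baseline.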

[8] = read-out: Interleukin-8 (IL8), CXCL8 (gene 3576); assay: BSK_hDFCGF_IL8: BioMAP Diversity Plus: hDFCGF Assay for Interleukin-8 (IL8) Biomarker Activity (AID 2283058); conditions: primary human foreskin fibroblasts; actives raise or lower the signal
Procedure, shortened: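 IL-8 levels from compound-treated primary human fibroblasts were read by ELISA at 24 h, with DMSO serving as baseline for bidirectional fitting.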

[9] = BSK_hDFCGF_Proliferation: Cell Proliferation Assessment in the BioMAP Diversity Plus: hDFCGF Assay (AID 2283059); conditions: primary human foreskin fibroblasts;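 note: curves fitted for both rise and fall of signal versus DMSO baseline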
Procedure, shortened: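 Sub-confluent human foreskin fibroblast cultures receive test chemical […]. Relative cell number is quantified by sulforhodamine B staining (0.1%, after 10% TCA fixation) at 560 nm, with bidirectional fitting referenced to DMSO.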

[10] = read-out: Macrophage colony-stimulating factor (MCSF), CSF1 (gene 1435); assay: BSK_hDFCGF_MCSF: BioMAP Diversity Plus: hDFCGF Assay for Macrophage colony-stimulating factor (MCSF) Biomarker Activity (AID 2283060); conditions: primary human foreskin fibroblasts; actives raise or lower the signal
Procedure, shortened: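 M-CSF levels, determined by ELISA, are taken at 24 h after dosing human skin fibroblasts. Responses in either direction are fitted with DMSO serving as the baseline.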

Measured: AC50

CC1(C)CON(Cc2ccccc2Cl)C1=O
inactive: all assays above

CC1(C)C(C=C(Cl)Cl)C1C(=O)OC(C#N)c1cccc(Oc2ccccc2)c1 (centres undefined)
inactive: all assays above

COP(=S)(OC)SCn1nnc2ccccc2c1=O
active: [9] 26.2 µM
inactive: all other assays above

CSC(=O)c1c(C(F)F)nc(C(F)(F)F)c(C(=O)SC)c1CC(C)C
active: [1] 20 µM | [3] 25.5 µM | [9] 30.6 µM | [10] 11.4 µM
inactive: all other assays above

CS(=O)(=O)c1ccc(C(=O)C2C(=O)CCCC2=O)c([N+](=O)[O-])c1
inactive: all assays above

OC(c1ccc(Cl)cc1)(c1ccc(Cl)cc1)C(Cl)(Cl)Cl
inactive: [2] | [7]
active: [1] 33.1 µM | [3] 9.87 µM | [4] 32.9 µM | [5] 27.2 µM | [6] 10.3 µM | [8] 11 µM | [9] 10 µM | [10] 8.17 µM

CCCCC(O)(Cn1cncn1)c1ccc(Cl)cc1Cl (centres undefined)
active: [3] 32.9 µM | [6] 29.9 µM | [9] 22.9 µM
inactive: all other assays above

CC(C)=CC1C(C(=O)OCc2coc(Cc3ccccc3)c2)C1(C)C (centres undefined)
active: [1] 20 µM | [3] 3.97 µM | [6] 12.2 µM | [9] 15 µM | [10] 11.1 µM
inactive: [2] | [4] | [5] | [7] | [8]

CC(C)Nc1nc(Cl)nc(NC(C)C)n1
active: [4] 13.6 µM
inactive: all other assays above

Cc1cnc(C2=NC(C)(C(C)C)C(=O)N2)c(C(=O)O)c1 (centres undefined)
inactive: all assays above

CNC(=O)N(C)c1nnc(C(C)(C)C)s1
inactive: all assays above

CCOP(=O)(OCC)Oc1nc(Cl)c(Cl)cc1Cl
active: [1] 0.297 µM | [3] 20 µM | [6] 3.97 µM | [9] 12 µM | [10] 5.14 µM
inactive: all other assays above

COP(=O)(OC)O/C(C)=C/C(=O)N(C)C
inactive: all assays above

CN=C=S
active: [3] 16.6 µM | [7] 5.42 µM
inactive: all other assays above

COC(=O)N(C(=O)N1CO[C@@]2(C(=O)OC)Cc3cc(Cl)ccc3C2=N1)c1ccc(OC(F)(F)F)cc1
active: [3] 13.5 µM | [9] 7.63 µM
inactive: all other assays above

Clc1nc(Cl)nc(Nc2ccccc2Cl)n1
active: [3] 32 µM | [9] 27.8 µM
not listed: [10]
inactive: all other assays above

CCNC(=O)NC(=O)C(C#N)=NOC
active: [1] 15.9 µM
inactive: all other assays above

Cc1cc(C)nc(Nc2ccccc2)n1
inactive: all assays above

COCC(=O)N(c1c(C)cccc1C)C(C)C(=O)OC (centres undefined)
inactive: all assays above

CC(C)NC(=O)N1CC(=O)N(c2cc(Cl)cc(Cl)c2)C1=O
active: [6] 0.702 µM
inactive: all other assays above
